# Screens from PubChem BioAssay.
# The list is not random: actives were taken first. Their share in the collection is about 10%.
# PNC assembly inh = High Content Assay for Compounds that inhibit the Assembly of the Perinucleolar Compartment; activity change (PNC), negative = inhibition, % at 10 µM; PC3M PTB-GFP, PNC prevalence imaging, 16 h; stronger effect = lower value; actives 3.1% (n = 140,000);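 active = readout at or below -70, meaning at least 70% loss of cells showing the perinucleolar compartment, a nuclear body marking cancer cells; inconclusive = readout between -30 and a set limit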;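 note: plate controls were DMSO wells for no effect and camptothecin positive control wells for full effect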
#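 Compounds are pinned in duplicate onto adhered PC3M cells stably expressing GFP-tagged PTB and incubated 16 h at 37 C. Cells are then fixed, nuclei stained with Hoechst, and PNC-positive cells counted.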
# ALDH1A1 block = qHTS Assay for Inhibitors of Aldehyde Dehydrogenase 1 (ALDH1A1). Aldehyde dehydrogenase 1A1 (Homo sapiens), P00352. Purified ALDH1A1, NADH fluorescence, propionaldehyde substrate. Potency, µM (series often up to 75.3 µM), without a hit: at the top dose activity, negative = inhibition, hits mostly inhibitors. actives 7.3% (n = 220,000). AID 1030, 2008;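 note: potency is the fitted concentration of half-maximal effect; plate controls were no enzyme wells and a reference inhibitor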
# 12-hLO inh = qHTS Assay for Inhibitors of 12-hLO (12-human lipoxygenase). AID 1452, 2008. actives 0.12% (n = 150,000). Potency, µM (series often up to 57.1 µM), without a hit: at the top dose activity change, negative = inhibition, usual class: inhibitors. purified 12-hLO, xylenol orange hydroperoxide absorbance. Polyunsaturated fatty acid lipoxygenase ALOX12 (Homo sapiens), P18054; active = well fitted inhibition curve with a large enough effect; inconclusive = small, poorly fitted or top-dose-only effect; note: potency is the fitted concentration of half-maximal effect; nearly all actives have a fitted effect of over 55% in size
# Target sequence (P18054 whole entry, looked up): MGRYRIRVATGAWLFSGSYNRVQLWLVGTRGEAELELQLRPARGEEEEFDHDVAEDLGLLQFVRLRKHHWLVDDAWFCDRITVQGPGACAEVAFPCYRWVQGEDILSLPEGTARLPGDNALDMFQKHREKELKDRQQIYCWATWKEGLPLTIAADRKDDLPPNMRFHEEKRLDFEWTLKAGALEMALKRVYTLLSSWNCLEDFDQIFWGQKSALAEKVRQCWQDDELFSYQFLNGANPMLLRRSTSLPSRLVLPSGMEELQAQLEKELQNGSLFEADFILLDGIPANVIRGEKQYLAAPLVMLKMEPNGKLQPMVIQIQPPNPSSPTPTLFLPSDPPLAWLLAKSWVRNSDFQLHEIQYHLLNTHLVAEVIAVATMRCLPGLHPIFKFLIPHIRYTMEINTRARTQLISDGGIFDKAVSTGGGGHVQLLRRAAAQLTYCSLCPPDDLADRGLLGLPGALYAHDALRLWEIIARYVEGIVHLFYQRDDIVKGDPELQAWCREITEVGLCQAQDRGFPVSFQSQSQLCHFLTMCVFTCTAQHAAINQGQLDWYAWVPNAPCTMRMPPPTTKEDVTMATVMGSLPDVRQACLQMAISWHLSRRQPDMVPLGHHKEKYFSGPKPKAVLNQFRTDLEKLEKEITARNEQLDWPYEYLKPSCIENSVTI
#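 Hydroperoxide formation by human 12-lipoxygenase from 40 uM arachidonic acid was followed colorimetrically via ferric-xylenol orange complex, using the 573/405 nm absorbance ratio. Enzyme concentration was 150 nM, with 30 min reaction at room temperature.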
# HPGD inh = qHTS Assay for Inhibitors of HPGD (15-Hydroxyprostaglandin Dehydrogenase); purified HPGD, NADH fluorescence kinetic, PGE2 substrate; actives 4.3% (n = 150,000); Potency, µM, without a hit: at the top dose activity change, negative = inhibition, usual class: inhibitors; AID 894, 2007; note: potency is the fitted concentration of half-maximal effect
#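 20 nM HPGD preincubated 15 min at room temperature with compound in 50 mM Tris-HCl pH 8, 0.01% Tween 20. Started with 1 mM NAD+ and 30 uM prostaglandin E2; NADH fluorescence (360/450 nm) read 5 times over 30-s intervals, last minus first.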
# LMNA splice mod = qHTS Assay for Modulators of Lamin A Splicing | HeLa LMNA splicing GFP/RFP minigene ratio, 48 h | Potency, µM (highest dose often 46.1 µM), inactives show at the highest dose ratio change, negative = inhibition, actives largely listed as inhibitors | actives 0.01% (n = 200,000) | AID 1487, 2009; active = well fitted inhibition curve with a large enough effect in the signal ratio, with a control signal flat, not every such curve was filed as active; inconclusive = small, poorly fitted or top-dose-only effect, or effect the other way, or a change in a side signal; the % refers to the signal ratio; note: potency is the fitted concentration of half-maximal effect
#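 Read-out is the ratio of GFP to DsRed2 object intensity, acquired by 488 nm laser-scanning cytometry on HeLa lamin A-EGFP minigene reporter cells. Compound incubation 48 hrs at 37 °C in Opti-MEM with 2% FBS; DMSO 0.5% final.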
# * = called active by the depositor; u = inconclusive; x = no result given; [ ] = remark or other dose. Unless noted, calls come from the whole dose curve; as a rule, active = well fitted inhibition curve with a large enough effect (not every such curve was filed as active); inconclusive = small, poorly fitted or top-dose-only effect, or another doubt; inactive = no such curve, though single readings can be large or run the other way. Unless noted, % is set by controls: 0 for no effect and ±100 for the full control effect.
SMILES,PNC assembly inh,ALDH1A1 block,12-hLO inh,HPGD inh,LMNA splice mod
CCN(CC)S(=O)(=O)c1ccc(N2CCCC2)c(NS(=O)(=O)c2ccc(OC)cc2)c1,-23,2.5µM*,3%,-6%,21%
COc1ccc(-n2c(SCC(=O)c3ccccc3)nc3c([nH]c4ccccc43)c2=O)cc1,x,x,x,x,-18%[46 µM]
CCSc1oc(-c2ccco2)nc1S(=O)(=O)c1ccccc1,3,u,-5%,-21%,-2%
Cc1cccc(-n2ncc(C(=O)N3CCN(Cc4ccccc4)CC3)c2C2CCN(C(=O)OC(C)(C)C)CC2)c1,x,x,x,x,1%[46 µM]
c1csc(C(c2nnnn2C2CCCCC2)N2CCN(c3nc4ccccc4s3)CC2)c1 (stereo unspecified),u,-9%,-3%,-4%,-14%
O=[N+]([O-])/C(C(Cl)=C(Cl)Cl)=C(/Sc1ccccc1)N1CCCCC1,x,18µM*,x,x,x
Cc1ccc(N/N=C2/CCCNC2=O)cc1,-6,22µM*,-24%,-15%,8%
Cc1cc(/C=C2\SC(=Nc3ccc(F)cc3)NC2=O)c(C)n1-c1ccc(S(N)(=O)=O)cc1,-99*,u,-30%,-10%,u
O=C(C1CCN(C2CC(=O)N(c3cccc(Cl)c3)C2=O)CC1)N1CCCC1 (stereo unspecified),-18,3.2µM*,-10%,-20%,-1%
CN(C)c1ccc(/C=N/Nc2ccc(-n3ccnc3)nn2)cc1,10,7.9µM*,6%,-9%,-13%
O=c1c(-c2cccc(Cl)c2)nc2cncnc2n1C1CC1,x,14%,x,x,12%
Cc1ccc(C)c(N=C2CCCN2Cc2ccccc2)c1C#N,-119*,-4%,-4%,-5%,u
N#Cc1c(-c2ccc(Cl)cc2)ccnc1N1CCOCC1,x,13%,x,x,11%[46 µM]
Cc1ccc2[nH]c(=S)cc(C)c2c1,7,3.2µM*,-15%,7.1µM*,7%
COC(=O)C1CCN(S(=O)(=O)c2cc3c4c(c2)C(C)C(=O)N4CCC3)CC1 (stereo unspecified),x,x,x,x,-2%[46 µM]
CC(=O)Nc1ccc2c(c1)C(=O)c1ccccc1C2=O,-4,3.5µM*,-6%,-4%,1%
Cc1nn(-c2ccc(F)cc2)c2sc(C(=O)N3CCCCCC3)cc12,10,35µM*,-6%,16µM*,u
Cn1cnnc1Sc1ccc(/C=C(\CC(=O)O)c2nc3ccccc3s2)cc1[N+](=O)[O-],x,20µM*,x,x,x
CC(=O)Nc1ccc(NS(=O)(=O)c2c(C(=O)N3CCCCCC3)c(C)n(C)c2C)cc1,x,x,x,x,1%[46 µM]
CC(=O)Nc1nonc1-c1nnc(SCC(=O)Nc2ccc(C)c(Cl)c2)n1-c1ccccc1,x,x,x,x,-1%[46 µM]
CN1CCN(C2=Cc3ccccc3Sc3cc(F)c(F)cc32)CC1,-88*,0%,-1%,25µM*,-10%
CO[C@H]1OC[C@@]2(C)[C@@H]3C4=C(CN2C(=O)OC(C)(C)C)[C@H](C)[C@H](CO)[C@H](CO)[C@H]4CC[C@H]13,x,-6%,-5%,-18%,x
CCN(CC)c1nn2c(=O)c(C(=O)NCc3cccc(C)c3)cnc2s1,x,x,x,x,-15%[46 µM]
CCCCOCC1CC(CC#CCN2CCCCC2)C(=O)O1 (stereo unspecified),x,25µM*,x,x,u
Cc1noc(C)c1C(=O)N1CCC2(CCN(C(=O)Nc3ccccc3)CC2)CC1,x,u,4%,-8%,x
